KCNQ2 inh = rat KCNQ2 potassium channel inhibitors, primary screen, cell-based, CHO-K1, FluxOR thallium flux, B-score. Potassium voltage-gated channel subfamily KQT member 2 (Rattus norvegicus), O88943. 20 min; hits give low values. B-score at 10 µM. actives 1.1% (n = 310,000);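 active means fluorescence ratio B-score at most minus 3 library SDs, with starting brightness B-score within 2 library SDs, cut at about -5.5 in these data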
KCNQ2 pot = potentiators of rat KCNQ2 potassium channel | B-score at 10 µM | actives 0.54% (n = 310,000) | AID 2239, 2010 | Potassium voltage-gated channel subfamily KQT member 2 (Rattus norvegicus), O88943 | CHO-K1 KCNQ2, FluxOR thallium flux fluorescence; hits give high values;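 active means fluorescence ratio B-score at least 3 SD of library B-scores, with initial fluorescence B-score within 3 of them, cut at about 5.3 in these data; same plate scores as AID 2156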;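 further: B-score of peak minus minimum over baseline fluorescence ratio after K+ and Tl+ stimulus; positive B-score means potentiation of KCNQ2 with more thallium influx and brighter signal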
Kir21 conf inh = mouse Kir2.1 channel blockers, retest, confirmation, cell-based, FluxOR thallium flux, duplicate. shares compounds with KCNQ2 pot. Kir2.1-expressing cells, FluxOR thallium flux fluorescence; hits give low values. Tl flux remaining, % of negative control (hits give low values), % at 10 µM. actives 41% (n = 2,300);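 active means Primary-screen hit whose thallium flux fell at least 3 control SD below untreated wells in both duplicates, with normal baseline fluorescence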;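 further: 0% = blank wells without stimulus and 100% = stimulated no-compound controls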
HEK293 Tl flux = alters thallium flux in parental HEK293 cells, Kir2.1 counter-screen. FluxOR signal as % of negative control (100 = no effect), % at 10 µM. FluxOR thallium flux fluorescence; 0% = unstimulated blank wells. shares compounds with KCNQ2 pot. actives 19% (n = 2,300);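 active means dye signal at least 3 control SD above or below untreated wells in both duplicates, raw fluorescence within 3, either direction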;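 further: percent is based on the flux ratio of peak minus minimum fluorescence over baseline F0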
CHO-K1 Tl ctr = nonspecific thallium flux increase in parental CHO-K1, confirmation, counter-screen for KCNQ2 potentiator project, cell-based, FluxOR thallium flux, duplicate; shares compounds with KCNQ2 pot; parental CHO-K1 cells, FluxOR thallium flux fluorescence; zero = vehicle mean+3SD, 100% = vehicle-minus-blank window; activity increase over 3SD of controls, % at 10 µM; actives 43% (n = 1,200);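 active means signal rise of at least 3 SD above the untreated control mean, in both duplicate wells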;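 further: counter screen of KCNQ2 potentiator hits so any rise reflects channel-independent effects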
KCNQ1 sel pot = human KCNQ1 channel potentiation off-target, confirmation, selectivity assay for KCNQ2 potentiator project, cell-based, CHO, FluxOR thallium flux; shares compounds with KCNQ2 pot; CHO KCNQ1 stable, FluxOR thallium flux fluorescence; beyond 3SD, as % of vehicle-control signal; activation over 3SD threshold, % at 10 µM; actives 28% (n = 1,200); AID 2283, 2010;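 active means fluorescence ratio rise of at least 3 SD of vehicle wells above their mean, in both replicate wells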;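 further: 0% = vehicle mean plus 3 SD and 100% = vehicle minus unstimulated blank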
Target sequence (P51787 whole entry, looked up): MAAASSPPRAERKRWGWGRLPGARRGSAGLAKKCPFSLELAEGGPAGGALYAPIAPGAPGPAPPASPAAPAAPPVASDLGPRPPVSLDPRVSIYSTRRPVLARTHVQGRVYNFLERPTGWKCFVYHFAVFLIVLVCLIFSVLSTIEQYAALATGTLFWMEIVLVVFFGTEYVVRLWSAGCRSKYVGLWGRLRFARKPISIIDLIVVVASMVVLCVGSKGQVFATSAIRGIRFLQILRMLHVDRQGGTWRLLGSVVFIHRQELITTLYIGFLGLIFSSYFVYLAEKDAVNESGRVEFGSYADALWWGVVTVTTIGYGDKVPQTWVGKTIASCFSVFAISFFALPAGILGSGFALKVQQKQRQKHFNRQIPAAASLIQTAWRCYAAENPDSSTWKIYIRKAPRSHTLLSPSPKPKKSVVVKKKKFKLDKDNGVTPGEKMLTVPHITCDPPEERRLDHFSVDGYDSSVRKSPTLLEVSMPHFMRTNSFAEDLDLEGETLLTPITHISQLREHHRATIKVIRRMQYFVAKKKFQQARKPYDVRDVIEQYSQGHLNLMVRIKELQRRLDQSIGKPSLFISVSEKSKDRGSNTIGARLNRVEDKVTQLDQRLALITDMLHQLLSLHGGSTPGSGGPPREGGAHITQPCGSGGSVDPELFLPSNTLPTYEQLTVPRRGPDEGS
KCNQ2 pot confirm = rat KCNQ2 channel potentiators, confirmation, cell-based, CHO, FluxOR thallium flux, duplicate; shares compounds with KCNQ2 pot; CHO-KCNQ2 cells, FluxOR thallium flux fluorescence; potentiation, less the hit threshold, % at 10 µM; actives 68% (n = 1,200);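 active means fluorescence ratio rising 3 SD or more over the vehicle control mean in both replicates, plus primary screen hit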;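 further: peak minus minimum thallium fluorescence divided by baseline after K/Tl stimulus; 0% = vehicle mean plus 3 SD and 100% = vehicle minus unstimulated blank difference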
Kir21 spec = mouse Kir2.1 channel activation off-target, confirmation, selectivity assay for KCNQ2 potentiator project, cell-based, HEK293, FluxOR thallium flux; shares compounds with KCNQ2 pot; HEK293 Kir2.1, FluxOR thallium flux fluorescence; activity over 3SD threshold, % at 10 µM; actives 2% (n = 1,200); AID 2345, 2010;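 active means fluorescence ratio rise of at least 3 SD above the vehicle-control mean, seen in both replicates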;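 further: 0% = vehicle mean plus 3 SD and 100% = vehicle minus no-stimulus blank window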
KCNQ2 W236L MoA = potentiators of retigabine-insensitive KCNQ2 W236L, mechanism study for KCNQ2 potentiator project, cell-based, rat KCNQ2 W236L, CHO, automated patch clamp; shares compounds with KCNQ2 pot; automated patch clamp current; current increase over 3SD of negative controls (%), hits give high values, % at 25 µM; actives 10% (n = 940);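 active means current increase at least 3 SD of the untreated controls above them in both duplicate recordings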
The depositor's hits bear a star; i = inactive; . = not tested or not shown. A selection: hits, their analogues and other compounds. The true share with any hit is near 1.6%.

SMILES	KCNQ2 inh	KCNQ2 pot	Kir21 conf inh	HEK293 Tl flux	others
CCn1c(SCC(=O)Nc2nncs2)nnc1-c1ccco1	i	0.65	.	.
COc1cc(C)nc(N(Cc2ccccc2)S(=O)(=O)c2ccccc2)n1	i	.	.	.
CCOc1ccc(N(CC(=O)NC2CCC(C)CC2)S(=O)(=O)c2c(C)noc2C)cc1 (configuration not stated)	i	0.09	.	.
COC(=O)c1c(NC(NC(C)=O)C(Cl)(Cl)Cl)sc2c1CCCC2 (configuration not stated)	i	.	.	.
COc1ccc(C(=O)CCC(=O)N2CCN(c3cc(C)ccc3C)CC2)cc1	i	.	.	.
Cc1cc(C)nc(/N=C(\N)Nc2ccc(C(C)C)cc2)n1	i	5.5*	i	i	CHO-K1 Tl ctr=100*;KCNQ1 sel pot=-15;KCNQ2 pot confirm=-17;Kir21 spec=-42
O=C(NCc1ccc2c(c1)OCO2)C1CCC(=O)N1C1CCCC1 (configuration not stated)	i	0.13	.	.
CCOc1ccc(CN(C)CC(O)COC(c2ccc(OC)cc2)c2ccc(OC)cc2)cc1 (configuration not stated)	i	.	58%*	i
CC(C)Nc1ccc(Cl)cc1[N+](=O)[O-]	i	.	.	.
CC(C)c1cc2c(c(O)c1O)[C@@]13CCCC(C)(C)C1CC2OC3=O (some centres not stated)	i	.	.	.
CCOC(=O)c1nnn(-c2nonc2N)c1-c1ccc(OC)cc1	i	.	.	.
O=C(NCCc1ccccc1)c1ccccc1Cl	i	.	.	.
O=S(=O)(c1ccccc1)n1c(C(O)c2ccccn2)cc2ccccc21 (configuration not stated)	i	0.45	.	.
O=C(CCC1CCCCC1)Nc1ccccc1O	i	4.5	.	.
COc1cccc2[nH]c3c(N4CCN(Cc5ccc6c(c5)OCO6)CC4)ncnc3c12	i	1.1	.	.
O=C(Nc1cccc(OC(F)(F)F)c1)c1ccc(Br)o1	i	11*	i	i	CHO-K1 Tl ctr=12*;KCNQ1 sel pot=-20;KCNQ2 pot confirm=-2;Kir21 spec=-32;KCNQ2 W236L MoA=22%*
Cc1cc(C)cc(NCCC#N)c1	i	1.5	.	.
O=C(N1CCN(c2cccc(Cl)c2)CC1)C1(S(=O)(=O)c2ccc(Cl)cc2)CC1	i	.	.	.
C=CCn1c(=S)[nH]c2scc(-c3cccs3)c2c1=O	i	25*	i	512%*	CHO-K1 Tl ctr=12*;KCNQ1 sel pot=-13;KCNQ2 pot confirm=106*;Kir21 spec=-3;KCNQ2 W236L MoA=i
CCN(CC)CCN1C(=O)c2oc3ccccc3c(=O)c2C1c1cccc(Br)c1 (configuration not stated)	i	1.2	.	.
O=C(N/N=C/c1ccc(COc2ccc(Br)cc2)o1)c1ccco1	i	1.5	.	.
CC1CCC(n2c(=S)[nH]c3ccccc3c2=O)CC1 (configuration not stated)	i	11*	i	i	CHO-K1 Tl ctr=-1;KCNQ1 sel pot=83*;KCNQ2 pot confirm=27*;Kir21 spec=-27;KCNQ2 W236L MoA=i
Cc1ccc(OCCN2CCN(c3ncnc4sc(C)c(C)c34)CC2)cc1	i	.	.	.
COc1ccc(C(=O)NC(=S)N2CCC(C)CC2)cc1Br	i	6.5*	i	247%*	CHO-K1 Tl ctr=-14;KCNQ1 sel pot=-15;KCNQ2 pot confirm=-2;Kir21 spec=-38;KCNQ2 W236L MoA=i
C=CCN(CC=C)C(=O)C1CCN(S(=O)(=O)c2ccc(N3CCCC3=O)cc2)CC1	i	0.07	.	.
SMILES	KCNQ2 inh	KCNQ2 pot	Kir21 conf inh	HEK293 Tl flux	others
CN(Cc1ccccc1)C1CCN(Cc2ccccc2[N+](=O)[O-])CC1	i	.	.	.
Cc1csc(SCC(=O)Nc2cc(S(=O)(=O)N(C)C)ccc2C)n1	i	0.45	.	.
CC(C)c1nnc(SCC(=O)NCCC2=CCCCC2)n1N	i	5.9*	i	i	CHO-K1 Tl ctr=-17;KCNQ1 sel pot=2.2*;KCNQ2 pot confirm=24*;Kir21 spec=-21;KCNQ2 W236L MoA=2.6%*
COc1ccc(-c2cn3cccnc3n2)cc1NC(=O)C(C)Oc1ccccc1 (configuration not stated)	i	1.5	.	.
CC(=O)Nc1cccc(OCCCNC(=O)c2ccc(C(C)(C)C)cc2)c1	i	.	.	.
Cc1c(Cl)cccc1NC(=O)C1=COCCO1	i	.	.	.
CN(C)CCCN(C(=O)c1ccc(Br)s1)c1nc2cc3c(cc2s1)OCCO3	i	.	i	i
CCN(CC(=O)Nc1c(F)cccc1F)C(=O)C1CCN(S(=O)(=O)c2ccc(C)cc2C)CC1	i	0.04	.	.
O=[N+]([O-])c1ccc(NC(=S)NCc2ccncc2)cc1	i	1.6	.	.
NC(=O)c1ccc(Cc2ncc(C(F)(F)F)cc2Cl)s1	i	.	.	.
CC/C(=N/OC(=O)c1cccc(C)c1)C(=O)c1cccs1	i	0.51	.	.
CCc1cc2c(N3CCN(C(=O)c4ccco4)CC3)ncnc2s1	i	5.7*	i	i	CHO-K1 Tl ctr=-8;KCNQ1 sel pot=36*;KCNQ2 pot confirm=-18;Kir21 spec=-39
S=c1[nH]nc(-c2ccncc2)n1/N=C/c1cn(-c2ccccc2)nc1-c1ccccc1	i	.	.	.
COc1ccc(F)cc1S(=O)(=O)N1CC(C)CC(C)C1 (configuration not stated)	i	.	44%*	i
CCCCCc1ccc(CC(=O)Nn2c(C)nc3ccccc3c2=O)cc1	i	15*	i	i	CHO-K1 Tl ctr=10*;KCNQ1 sel pot=-8;KCNQ2 pot confirm=93*;Kir21 spec=-40;KCNQ2 W236L MoA=i
CCCC1=NN2C(=N)/C(=C\c3cc(C)n(Cc4ccccc4)c3C)C(=O)N=C2S1	i	12*	i	i	CHO-K1 Tl ctr=21*;KCNQ1 sel pot=-13;KCNQ2 pot confirm=-4;Kir21 spec=-36;KCNQ2 W236L MoA=i
N#Cc1ccc(NC(=O)Cn2cnc(S(=O)(=O)N3CCc4ccccc43)c2)cc1	i	.	.	.
Cn1c(CNC(=O)c2ccccc2F)cc2ccccc21	i	.	.	.
CC(=O)Nc1cccc(/C(C)=N/NC(=O)c2ccc(CN3CCOCC3)cc2)c1	i	1.2	.	.
COc1ccc(CN(C(=O)CSc2nnc(-c3ccc(F)cc3)o2)c2ccc(F)cc2)cc1	i	.	.	.
Cc1ccc(C)c(NC(=O)C(C)N2C(=O)c3ccccc3C2=O)c1 (configuration not stated)	i	0.88	.	.
O=C(CN1CCC(Cc2ccccc2)CC1)Nc1ccc2c(c1)OCCO2	i	5.5*	.	.	CHO-K1 Tl ctr=-6;KCNQ1 sel pot=-17;KCNQ2 pot confirm=0.3*;Kir21 spec=-55;KCNQ2 W236L MoA=i
CCCSC(=S)c1c(C)[nH]n(-c2ccccc2)c1=O	i	9.8*	i	424%*	CHO-K1 Tl ctr=22*;KCNQ1 sel pot=-14;KCNQ2 pot confirm=54*;Kir21 spec=3.8*;KCNQ2 W236L MoA=i
